Results filed as inconclusive are left out. Entries that show only a call come without a potency. The source made the active and inactive calls. Calls follow the shape of the dose curve; as a rule, active = well fitted curve in the direction sought with a large enough effect; inconclusive = small, poorly fitted or top-dose-only effect, or another doubt; inactive = no such curve, though single readings can be large; an effect the other way counts as inactive or inconclusive.
Potency is read from the fitted curve at half-maximal effect.

The first test in a line: qHTS of pediatric cancer cell lines to identify multiple opportunities for drug repurposing: Confirmatory screen for BT-12 cells (AID 1347112). Also: nearly all actives have a fitted effect of over 55% in size. The following applies: BT-12 rhabdoid tumor cells, viability; series mostly up to 45.9 µM. The method, boiled down: (§1)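 Cells (500-1,000/well) in growth media were settled 5 h at 37 degrees C, then given compounds for 48 h. Viability was read as CellTiter-Glo luminescence. Primary runs used MIPE at 11 points (0.78 nM-46 µM) and NPC at 8 points (0.59 nM-46 µM); follow-ups used 11 points.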
(In general: In qHTS, concentration-response curves come from the screen itself.)
In the case of `C[C@@H]1[C@H](O)[C@@H](C)C=CC=CC=CC=CC=CC=CC=C[C@H](O[C@@H]2O[C@H](C)[C@H](O)[C@H](N)[C@@H]2O)C[C@@H]2O[C@](O)(C[C@@H](O)C[C@@H](O)[C@H](O)CC[C@@H](O)C[C@@H](O)CC(=O)O[C@H]1C)C[C@H](O)[C@@H]2C(=O)O`, the Potency entry was “inactive”.

For `CCC[C@H](N[C@@H](C)C(=O)N1[C@@H]2CCCC[C@H]2C[C@H]1C(=O)O)C(=O)OCC`, the Potency entry is “inactive”.

As to `CNC(=O)[C@H](CC1=CN=C2C=CCC=C12)NC(=O)[C@@H](CC(=O)NO)CC(C)C`, the Potency is 2610 nM (active).

Turning to `CCC(=O)OCC(=O)[C@@]1(OC(=O)CC)[C@@H](C)C[C@@H]2[C@H]3CCC4=CC(=O)C=C[C@]4(C)[C@@]3(F)[C@@H](O)C[C@@]21C`, the Potency result was “inactive”.

For the molecule `CC[C@]1(O)C[C@H]2CN(CCC3=c4ccccc4=N[C]3[C@@](C(=O)OC)(c3cc4c(cc3OC)N(C)[C@H]3[C@@](O)(C(N)=O)[C@H](O)[C@]5(CC)C=CCN6CC[C@]43[C@@H]65)C2)C1`, the Potency is 147 nM (active).

`COc1cc(CNC(=O)CCCCC=CC(C)C)ccc1O`: the Potency result is “inactive”.

As for `CCC(C)SSc1ncc[nH]1` (stereo not drawn), the Potency is 23300 nM (active).

`CC1CNc2c(cccc2S(=O)(=O)N[C@@H](CCCN=C(N)N)C(=O)N2CC[C@@H](C)C[C@@H]2C(=O)O)C1` (stereo partly drawn): the Potency entry was “inactive”.

Consider `CC1=C(CC(=O)O)c2cc(F)ccc2C1=Cc1ccc(S(C)=O)cc1` (stereo not drawn), for which the Potency result is “inactive”.

On to `Cc1ccccc1-n1c(Cn2nc(-c3cccc(O)c3)c3c(N)ncnc32)nc2cccc(C)c2c1=O`, for which the Potency entry is “inactive”.

In the case of `Cc1cccc(-c2[nH]c(C(C)(C)C)nc2-c2ccc3c(c2)OCO3)n1`, the Potency is 11700 nM (active).

Regarding `CCN(CCO)CCCOc1ccc2c(Nc3cc(CC(=O)Nc4cccc(F)c4)[nH]n3)ncnc2c1`, the Potency entry is “inactive”.

Consider `CC[C@H](NC(=O)[C@H](C)NC)C(=O)N1C[C@@H](O)C[C@H]1Cc1c(-c2[nH]c3cc(F)ccc3c2C[C@H]2C[C@H](O)CN2C(=O)[C@H](CC)NC(=O)[C@H](C)NC)[nH]c2cc(F)ccc12`, for which the Potency is 18500 nM (active).

Turning to `Cc1ccc2c(c1)C(=O)[C@]1(O)CCN(c3ccccc3)C1=N2`, the Potency entry is “inactive”.

In the case of `COc1cc2ncnc(Nc3cc(Br)c(O)c(Br)c3)c2cc1OC`, the Potency entry is “inactive”.

Take `C[C@@H]1C[C@H]2[C@@H]3CCC4=CC(=O)C=C[C@]4(C)[C@@]3(F)[C@@H](O)C[C@]2(C)[C@@]1(O)C(=O)CO`: the Potency entry was “inactive”.

Regarding `C[C@H](c1ccc(F)cc1CCCC(=O)O)N(c1cc(F)ccc1F)S(=O)(=O)c1ccc(Cl)cc1`, the Potency entry was “inactive”.

As for `Cc1ccc(C(=O)N(CCCN)[C@@H](c2nc3cc(Cl)ccc3c(=O)n2Cc2ccccc2)C(C)C)cc1`, the Potency is 759 nM (active).

In the case of `Cc1ccc(C(=O)N(CCCN)[C@@H](c2oc3cc(Cl)ccc3c(=O)c2Cc2ccccc2)C(C)C)cc1`, the Potency was 10.4 nM (active).

Take `O=C1Nc2ccc(I)cc2C1=Cc1cc(Br)c(O)c(Br)c1`: the Potency result was “inactive”.

A further test in a line: qHTS of pediatric cancer cell lines to identify multiple opportunities for drug repurposing: Confirmatory screen for LAN-5 cells (AID 1347113). Also: nearly all actives have a fitted effect of over 65% in size. The following applies: LAN-5 neuroblastoma cell viability; series mostly up to 45.9 µM. Put shortly: as §1
In the case of `C[C@@H]1[C@H](O)[C@@H](C)C=CC=CC=CC=CC=CC=CC=C[C@H](O[C@@H]2O[C@H](C)[C@H](O)[C@H](N)[C@@H]2O)C[C@@H]2O[C@](O)(C[C@@H](O)C[C@@H](O)[C@H](O)CC[C@@H](O)C[C@@H](O)CC(=O)O[C@H]1C)C[C@H](O)[C@@H]2C(=O)O`, the Potency result was “inactive”.

Regarding `CCC[C@H](N[C@@H](C)C(=O)N1[C@@H]2CCCC[C@H]2C[C@H]1C(=O)O)C(=O)OCC`, the Potency result is “inactive”.

As for `CCC(=O)OCC(=O)[C@@]1(OC(=O)CC)[C@@H](C)C[C@@H]2[C@H]3CCC4=CC(=O)C=C[C@]4(C)[C@@]3(F)[C@@H](O)C[C@@]21C`, the Potency entry was “inactive”.

Consider `CC[C@]1(O)C[C@H]2CN(CCC3=c4ccccc4=N[C]3[C@@](C(=O)OC)(c3cc4c(cc3OC)N(C)[C@H]3[C@@](O)(C(N)=O)[C@H](O)[C@]5(CC)C=CCN6CC[C@]43[C@@H]65)C2)C1`, for which the Potency was 147 nM (active).

Regarding `COc1cc(CNC(=O)CCCCC=CC(C)C)ccc1O`, the Potency result is “inactive”.

For `CCC(C)SSc1ncc[nH]1` (stereo not drawn), the Potency is 13100 nM (active).

Regarding `CC(C)n1c(C=C[C@H](O)C[C@H](O)CC(=O)O)c(-c2ccc(F)cc2)c2ccccc21`, the Potency entry was “inactive”.

For `CCOC(=O)[C@H](CCc1ccccc1)N[C@@H](C)C(=O)N1CCCC1C(=O)O` (stereo partly drawn), the Potency is 9270 nM (active).

As to `CC1=C(CC(=O)O)c2cc(F)ccc2C1=Cc1ccc(S(C)=O)cc1` (stereo not drawn), the Potency result was “inactive”.

For `Cc1ccccc1-n1c(Cn2nc(-c3cccc(O)c3)c3c(N)ncnc32)nc2cccc(C)c2c1=O`, the Potency result is “inactive”.

Consider `CCC[C@H](Nc1nc(-c2ccc(NC(=O)NCC)c(OC)c2)ncc1C)c1cccnc1`, for which the Potency is 414 nM (active).

Regarding `Cc1cccc(-c2[nH]c(C(C)(C)C)nc2-c2ccc3c(c2)OCO3)n1`, the Potency is 2610 nM (active).

As for `Cc1ccc2c(c1)C(=O)[C@]1(O)CCN(c3ccccc3)C1=N2`, the Potency entry was “inactive”.

With `COc1cc([C@@H]2c3cc4c(cc3[C@@H](O[C@@H]3O[C@@H]5CO[C@@H](C)O[C@@H]5[C@H](O)[C@@H]3O)[C@H]3COC(=O)[C@H]23)OCO4)cc(OC)c1O`, the Potency was 1470 nM (active).

Consider `C[C@@H]1C[C@H]2[C@@H]3CCC4=CC(=O)C=C[C@]4(C)[C@@]3(F)[C@@H](O)C[C@]2(C)[C@@]1(O)C(=O)CO`, for which the Potency entry is “inactive”.

For the molecule `C[C@H](c1ccc(F)cc1CCCC(=O)O)N(c1cc(F)ccc1F)S(=O)(=O)c1ccc(Cl)cc1`, the Potency result is “inactive”.

Regarding `Cc1ccc(C(=O)N(CCCN)[C@@H](c2oc3cc(Cl)ccc3c(=O)c2Cc2ccccc2)C(C)C)cc1`, the Potency was 14700 nM (active).

Consider `COC(=O)Nc1ccc(-c2nc(N3CCOCC3)c3cnn(C4CCN(C(=O)OC)CC4)c3n2)cc1`, for which the Potency was 8270 nM (active).

Source of the values: PubChem BioAssay (NCATS).
